Test results reported in PubChem BioAssay AID743360 (Molecular Libraries Program, Specialized Chemistry Center, …, 2014).
Values without a mark were called inactive. Calls of active or inactive are those of the source.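 How the source made its calls: active means calcium retention capacity relative to untreated control above about 1.1 ratio (limit read from the data); inactive means the rest.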

test: mtPTP inhibition via calcium retention, dose response, biochemical, dry powder samples, uHTS hits, Calcium Green-5N (AID 743360); details: isolated mitochondria, Ca retention capacity

| SMILES | CRC/CRC0 ratio at 12.5 uM (higher = more inhibition) |
| --- | --- |
| COc1ccc(Cl)cc1S(=O)(=O)Nc1ccc(N2CCN(C)CC2)cc1 | 1.03 |
| COc1ccc(Cl)cc1C(=O)Nc1ccc(CCN2CCCCC2)cc1 | 1.51 (active) |
| COc1ccc(Cl)cc1S(=O)(=O)Nc1ccc(CCN2CCCCC2)cc1 | 1.07 |
| O=C(Nc1ccc(CN2CCCCC2)cc1)c1cc(Cl)ccc1O | 1.1 (active) |
| CCCc1cc(C(=O)Nc2c(F)cc(F)cc2Br)no1 | 1.13 (active) |
| CC1CCN(CCCC(=O)c2ccc(Br)cc2)CC1 | 1.05 |
| COc1ccc(NC(=O)c2cc(-c3ccc(Cl)cc3)on2)cc1Cl | > 1 |
| CN1CCN(Cc2ccc(NC(=O)c3cccc(OCc4ccccc4)c3)cc2)CC1 | 2.26 (active) |
| COc1ccc(Cl)cc1C(=O)Nc1ccc(CCN2CCNCC2)cc1 | 1.31 (active) |
| O=S(=O)(Nc1ccc(CCN2CCCCC2)cc1)c1cccc(Cl)c1 | 1.12 (active) |
| O=C(Nc1cccc(F)c1)c1cc(-c2cccc(O)c2)on1 | 2.24 (active) |
| COc1ccc(NC(=O)c2cc(Cl)cc(Cl)c2OC)cc1 | > 1 |
| COc1ccc(Cl)c(C(=O)Nc2ccc(CN3CCCCC3)cc2)c1 | > 1 |
| COc1ccc(Cl)cc1C(=O)Nc1ccc(CN2CCOCC2)cc1 | 1.2 (active) |
| COc1ccc(Cl)cc1C(=O)Nc1ccccc1 | 1.07 |
| O=C(Nc1ccc(Cl)cc1)c1cc(-c2cccc(O)c2)on1 | 3.44 (active) |
| Cc1c(Cl)cccc1NC(=O)c1cc(-c2cccc(O)c2)on1 | 6 (active) |
